The campaign covered roughly 200,000 compounds. About 65 (0.03%) were called active.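 Rule for the calls: active = activation of at least 50% relative to the plate's high and low controls in the primary single-dose screen; inactive = activation below 50%.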 The sample as a whole holds a higher share of actives than the screen did.
assay: compounds producing H2O2 with reducing agent – biochemical, NIH compound library profiling, artefact control for MLSCN library redox annotation, primary screen (AID 878); conditions: DTT-dependent redox cycling H2O2, phenol red/HRP absorbance; at 10 µM; active compounds read high; 100% = 100 µM peroxide control, 0% = buffer;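 note: compound incubated with DTT at 0.8 mM final as the reducing agent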

activation, inactive:
O=C(CN(C(=O)c1csnn1)c1cccc(F)c1)NCc1ccc(F)cc1 0.3%
C=C(C)CNC(=S)N/N=C/c1ccccc1OCC(=O)O -0.31%
COc1ccc(NC(=O)c2ccccc2[N+](=O)[O-])cc1OC 0.48%
O=C(Nc1ccc(Br)cn1)c1ccc([N+](=O)[O-])o1 -1.5%
Cc1cc(C)c(C#N)c(N2CCC(C(N)=O)CC2)n1 -1.8%
O=C(NN1C(=O)C2C3C=CC(C3)C2C1=O)c1ccco1 (stereo not given) -0.88%
COc1ccccc1CC(NC(C)=O)C(=O)NC1CCN(C(=O)Nc2ccccc2Cl)CC1 (stereo not given) -0.13%
CCn1c(SCC(=O)N(C)C2CCS(=O)(=O)C2)nnc1-c1cccs1 (stereo not given) -1.15%
COC(=O)c1nc(NC(=O)c2ccc(C(C)(C)C)cc2)n[nH]1 -0.33%
O=C(C1CCN(S(=O)(=O)c2ccc(Br)s2)CC1)N1CCN(C2CCCCC2)CC1 0.46%
CSCCNCc1cn(-c2ccc(F)cc2F)nc1-c1ccccc1C 0.48%
COC(=O)Cc1ccc(OCC(=O)Nc2ccc(OC(F)(F)F)cc2)cc1 0.09%
O=C1/C(=C\c2ccccc2Cl)SC(=S)N1CCC(=O)N1CCCc2ccccc21 -0.64%
CC(C)Oc1ccc(/C=C(\NC(=O)/C=C/c2ccco2)C(=O)NCCc2nc3ccccc3[nH]2)cc1 0.27%
O=C(NN1C(=O)C2C3C=CC(O3)C2C1=O)c1ccccc1 (stereo not given) -0.16%
COc1cc2c3c(c1)/C(=C1/SC(=S)NC1=O)C(=O)N3C(C)(C)C=C2C -0.69%
CN(C)c1ccc(/C=N/NC(=O)c2ccc(Cn3cc(Br)cn3)o2)cc1 -0.04%
COCC(C)NC(=O)CSc1nc2nn(-c3ccccc3)c(=O)c-2c2n1CCCCC2 (stereo not given) -1.27%
CN(C)C(=O)c1ccc2c(c1)C1C3CCC(C3)C1C(c1ccccc1)N2 (stereo not given) -0.17%
N=c1n(CCc2ccccc2)c2ccccc2n1Cc1ccccc1F -0.46%
COc1ccc(C2NC(=S)NC3=C2CCc2ccccc23)cc1OC (stereo not given) 0.96%
CCCn1c(N)c(C(=O)CSc2nc3ccccc3c(=O)n2-c2ccc(OC)cc2)c(=O)[nH]c1=O 0.00314%
CC(C)c1nccn1S(=O)(=O)c1cc([N+](=O)[O-])ccc1Cl 1.71%
O=c1cc(-c2ccccc2)[nH]c2cc(F)ccc12 -0.1%
COc1ccccc1N1CCN(CC(=O)NCCc2ccc(S(N)(=O)=O)cc2)CC1 0.00253%
COc1ccc(OC)c(-c2csc(NC(=O)C3=NNC(=O)CC3)n2)c1 -1.87%
COc1ccc(OCC(=O)Nc2cc(C)c(Cl)cc2OC)c([N+](=O)[O-])c1 0.12%
CC1CCN(S(=O)(=O)c2ccc3ncn(CC(=O)N(C)C4CCCCC4)c(=O)c3c2)CC1 -2.09%
CCc1nc2ccccc2c(C(=O)OC2CCCCC2=O)c1C (stereo not given) 0.11%
CCOC(=O)C1(Cc2cccc(OC)c2)CCN(C(C)COC)CC1 (stereo not given) -0.66%
O=C(CSc1nnc(-c2ccncc2)o1)NCc1ccc(Cl)cc1 -0.01%
CC(C)(C)CN1CCNC(=O)C1CC(=O)NC1Cc2ccccc2C1 (stereo not given) -0.72%
Cc1cccc(NC(=S)N(CCN(C)C)C(C)c2ccco2)c1 (stereo not given) 0.05%
CC(C)(C)[C@H]1C=C(C(=O)NCc2ccccc2)O[C@@H](OCc2ccc(CO)cc2)C1 -1.79%
CCC(C)(C)NC(=O)c1cc([N+](=O)[O-])ccc1N1CCCCC1 -0.54%
CCCn1nc(Oc2nc(NC(C)C)nc(N(C)C)n2)ccc1=O 0.03%
Nc1c(-c2ccc(F)cc2)cnc2ncnn12 1.8%
O=C(CN1CCN(C/C=C/c2ccccc2)CC1)Nc1ccc(F)cc1F -0.37%
O=C(CP(=O)(c1ccccc1)c1ccccc1)N1CCOCC1 0.42%
CC(=O)C1=C(C)NC2=C(C(=O)CC(C)(C)C2)C1C (stereo not given) -0.01%
CN1C(=O)/C(=C/c2ccco2)SC1=Nc1cccc(C(=O)O)c1 -0.55%
Cc1cccc(-n2c(Cc3cc(=O)[nH]c(=O)[nH]3)nnc2SCC(=O)Nc2cccc(C(F)(F)F)c2)c1 0.37%
Cc1ccc(OCC(=O)NNC(=S)NCc2ccccc2)cc1 0.08%
CN(C)Cc1ccc(F)cc1Sc1cc(Cl)ccc1Cl -0.14%
CCOc1cc(CNn2c(C)nnc2SCC(=O)NC(C)(C)C)ccc1OCC(=O)NC(C)(C)C -0.27%
CC1=NNC(=O)C1CCC(=O)N/N=C\c1ccc(Cl)c(Cl)c1 (stereo not given) -0.00164%
Cc1ccc2nc(-c3ccccn3)cc(C(=O)Nc3ccc4c(c3)OCO4)c2c1 4.14%
Cc1ccccc1-n1nc(SCC(=O)O)sc1=S -0.13%
CC(=O)Nc1ccccc1C(=O)C(=O)Nc1ccc(F)cc1 -3.37%
CN(C)/C=C/C(=O)c1cnc2sccn2c1=O 0.12%

Source: PubChem BioAssay AID878 (University of Pittsburgh Molecular Library Screening Center, 2007)
